In the library only some 2.8% were active in any assay of this set; here they are far more common.
HIF-2a block = inhibitors of HIF-2a; 786-0 RCC cells HIF-2a reporter, luciferase luminescence, overnight; inhibition, % at 18.8 µM; 360,000 tested, 0.72% active; AID 624352;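 active means inhibition of the luminescence signal of 40% or more relative to plate controls, in a single-dose primary screen at 18.75 µM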
Peg3 prom inh = reduces Peg3 promoter-driven luciferase expression in HeLa; HeLa PEG-Prom luciferase reporter, luminescence, overnight; inhibition, % at 20 µM; 360,000 tested, 1.7% active; AID 588405;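 active means inhibition of at least 50% at 20 µM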
CF NFkB block = cystic fibrosis NF-kB activation inhibition; KKLEB NF-kB-GFP reporter, PAF-induced, GFP fluorescence overnight; inhibition, % at 5 µM; 360,000 tested, 0.86% active; AID 588850;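 active means at least 50% inhibition at 5 µM, scaled per plate between neutral and stimulator controls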;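 further: PAF is a Pseudomonas aeruginosa culture filtrate used as stimulus; plate controls were PAF-stimulated DMSO wells for no effect and unstimulated DMSO wells for full effect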
Shn3 inh set2 = Schnurri-3 reporter inhibition in Clone20 osteoblasts; Clone20 osteoblast Shn3 3'UTR firefly luciferase, 24 h; 360,000 tested, 0.52% active; inhibition, % at 12.5 µM; AID 588674;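 active means mean inhibition of at least 75% with every replicate also reaching 75%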;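 further: 0% = median of neutral control wells and 100% = pilot-screen positive control compound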
TRPM1 prom inh = inhibitors of MITF-driven TRPM1 promoter in melanoma cells; SK-MEL-5 TRPM1 promoter luciferase, 24 h; inhibition, % at 12.5 µM; 330,000 tested, 0.83% active;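 active means mean inhibition across replicates of 60% or more, whatever share of single replicates reaches that level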
KKLEB tox = CF airway cell cytotoxicity counter-screen; activity change (cytotoxicity), % at 5 µM; KKLEB CF airway cells viability, ATPlite luminescence, overnight; hits give low values; cells stimulated with P. aeruginosa culture filtrate; AID 602141; 360,000 tested, 0.36% active;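 active means corrected activity change at or below -50% at 5 µM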
CF NFkB conf = confirmation of cystic fibrosis induced NF-kB inhibitors. shares compounds with CF NFkB block. KKLEB CF airway cells, PAF-induced NF-kB-GFP fluorescence, overnight. inhibition, % at 5 µM. 1,300 tested, 64% active; in the data active means inhibition above about 40%;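 further: stimulus PAF is a Pseudomonas aeruginosa filtrate and not platelet activating factor; plate controls were DMSO wells with stimulus for no effect and unstimulated DMSO wells for full effect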
An asterisk follows results filed as active.

Results for CCC(=O)Nc1nc(C)c(-c2csc(Nc3ccc(C(=O)O)cc3)n2)s1 ?
HIF-2a block: 11.3; Peg3 prom inh: -3.4; CF NFkB block: -0.6; Shn3 inh set2: -21.6; TRPM1 prom inh: 6.6; KKLEB tox: 4.3

What do the screens show for `c1ccc2c(c1)Nc1cc3ccccc3cc1S2`?
HIF-2a block: -142.9; Peg3 prom inh: -148.6; CF NFkB block: -0.6; Shn3 inh set2: -81.7; TRPM1 prom inh: -59.8; KKLEB tox: 9.7

What do the screens show for `Cc1ccc(-c2cc(C(=O)N/N=C/c3c(C)nn(-c4ccccc4)c3C)[nH]n2)cc1`?
HIF-2a block: 3.4; Peg3 prom inh: -4.0; CF NFkB block: 50.5*; Shn3 inh set2: 48.7; TRPM1 prom inh: 6.9; KKLEB tox: -32.4; CF NFkB conf: 84.2*

How did COc1ccc(CNC(=O)COC(=O)CCCOc2ccc(Cl)cc2Cl)cc1OC do in these assays?
HIF-2a block: 31.4; Peg3 prom inh: -1.9; CF NFkB block: 6.1; Shn3 inh set2: 4.8; TRPM1 prom inh: 3.3; KKLEB tox: 4.6

Results for Clc1cncc(Cl)c1N/N=C/c1ccncc1 ?
HIF-2a block: 14.1; Peg3 prom inh: -12.4; CF NFkB block: 81.2*; Shn3 inh set2: 14.2; TRPM1 prom inh: 10.9; KKLEB tox: -41.5; CF NFkB conf: 77.5*

How did O=C1N(c2ccccc2C(F)(F)F)O[C@@]1(c1ccccc1)C1CCCCC1 do in these assays?
HIF-2a block: 2.9; Peg3 prom inh: 56.9*; CF NFkB block: 65.3*; Shn3 inh set2: -7.2; TRPM1 prom inh: 18.7; KKLEB tox: -15.3; CF NFkB conf: 60.4*

How did CCCSc1cc(NCCOC(C)=O)c([N+](=O)[O-])c2nonc12 do in these assays?
HIF-2a block: 24.4; Peg3 prom inh: 14.3; CF NFkB block: -15.2; Shn3 inh set2: 3.7; TRPM1 prom inh: 3.7; KKLEB tox: -10.5

Results for O=Nc1c(O)n(Cc2c(Cl)cccc2Cl)c2ccccc12 ?
HIF-2a block: 25.1; Peg3 prom inh: 39.1; CF NFkB block: 56.3*; Shn3 inh set2: 25.9; TRPM1 prom inh: 3.6; KKLEB tox: -24.3; CF NFkB conf: 66.7*

How did CC(C)Nc1nc(NC(C)C)nc(SCC(N)=O)n1 do in these assays?
HIF-2a block: 11.7; Peg3 prom inh: 6.8; CF NFkB block: 16.0; Shn3 inh set2: 29.2; TRPM1 prom inh: -4.8; KKLEB tox: -6.2

What do the screens show for `Cc1ccc(C(=O)c2coc3c2C(=O)C(=O)c2ccccc2-3)cc1`?
HIF-2a block: -130.8; Peg3 prom inh: -38.2; CF NFkB block: 7.3; Shn3 inh set2: -34.2; TRPM1 prom inh: -67.4; KKLEB tox: 12.7

What do the screens show for `CCOC(=O)c1cnc2c(c(C)nn2C)c1Oc1cc(Cl)cc(Cl)c1`?
HIF-2a block: 12.5; Peg3 prom inh: 4.5; CF NFkB block: 2.7; Shn3 inh set2: 3.3; TRPM1 prom inh: 4.3; KKLEB tox: -0.4

What do the screens show for `CC(=O)Nc1ccc2[nH]c3ccccc3c2c1`?
HIF-2a block: -112.4; Peg3 prom inh: -52.2; CF NFkB block: -6.1; Shn3 inh set2: -8.9; TRPM1 prom inh: -30.1; KKLEB tox: 2.2

How did Cc1noc(C)c1COc1ccccc1C(=O)NCCOc1ccccc1 do in these assays?
HIF-2a block: -18.7; Peg3 prom inh: 8.0; CF NFkB block: 16.0; Shn3 inh set2: 3.0; TRPM1 prom inh: -3.6; KKLEB tox: 2.9

How did Cc1ccnc(NC(=O)c2ccc([N+](=O)[O-])o2)c1 do in these assays?
HIF-2a block: -137.5; Peg3 prom inh: -66.5; CF NFkB block: 51.2*; Shn3 inh set2: -42.9; TRPM1 prom inh: 13.3; KKLEB tox: 2.8; CF NFkB conf: 19.7

Results for O=C(C1=C(O)C(=O)N(c2ccccc2)C1c1ccc([N+](=O)[O-])cc1)c1cccs1 (stereo not drawn) ?
HIF-2a block: -18.6; Peg3 prom inh: -17.0; CF NFkB block: 5.6; Shn3 inh set2: -1.8; TRPM1 prom inh: 6.9; KKLEB tox: 1.7

What do the screens show for `COc1ccccc1NC(=O)C(C)OC(=O)C1CCC(C(C)(C)C)CC1` (stereo not drawn)?
HIF-2a block: -0.5; Peg3 prom inh: 13.6; CF NFkB block: 9.6; Shn3 inh set2: 0.5; TRPM1 prom inh: -11.8; KKLEB tox: 2.9

Results for C/C(=N\NC(=O)C(c1ccccc1)c1ccccc1)c1ccc(O)cc1 ?
HIF-2a block: 18.5; Peg3 prom inh: 21.2; CF NFkB block: -0.5; Shn3 inh set2: 10.5; TRPM1 prom inh: 4.6; KKLEB tox: 4.8

What do the screens show for `CC[C@@H](C(=O)[C@@H](C)[C@@H](O)[C@H](C)[C@@H]1O[C@@H]([C@@H](CC)C(=O)O)CC[C@@H]1C)[C@H]1O[C@]2(C=C[C@@H](O)[C@]3(CC[C@@](C)([C@H]4CC[C@](O)(CC)[C@H](C)O4)O3)O2)[C@H](C)C[C@@H]1C`?
HIF-2a block: -34.5; Peg3 prom inh: 101.0*; CF NFkB block: 68.7*; Shn3 inh set2: 81.6; TRPM1 prom inh: 78.4*; KKLEB tox: 3.9; CF NFkB conf: 104.8*

What do the screens show for `CC(C)OCCCNC(=O)c1c(N)n(/N=C/c2ccccn2)c2nc3ccccc3nc12`?
HIF-2a block: -11.3; Peg3 prom inh: 38.2; CF NFkB block: 56.4*; Shn3 inh set2: 32.1; TRPM1 prom inh: 6.7; KKLEB tox: -21.7; CF NFkB conf: -43.7

What do the screens show for `CCOC(=O)C1CCCCN1C(=O)CCn1nnnc1CN1CCOCC1` (stereo not drawn)?
HIF-2a block: 6.9; Peg3 prom inh: 3.0; CF NFkB block: -6.1; Shn3 inh set2: -25.5; TRPM1 prom inh: -6.6; KKLEB tox: -1.3

What do the screens show for `CCCC(=O)NCCc1nc2cc([N+](=O)[O-])ccc2n1C`?
HIF-2a block: 8.8; Peg3 prom inh: 13.4; CF NFkB block: 0.7; Shn3 inh set2: -18.8; TRPM1 prom inh: -7.8; KKLEB tox: 3.0

What do the screens show for `CC(C)C[C@@H](CN1CCC[C@@H]1CN1C(=S)NC[C@@H]1Cc1ccc(O)cc1)N1C[C@H](Cc2ccc(O)cc2)N(CC2CCCCC2)C1=S`?
HIF-2a block: -31.0; Peg3 prom inh: 98.4*; CF NFkB block: 67.1*; Shn3 inh set2: 7.5; KKLEB tox: -39.0; CF NFkB conf: 46.1*

Results for Cc1[nH]nc(C(=O)NN=Cc2ccccc2Cl)c1N=NN(C)C ?
HIF-2a block: -139.3; Peg3 prom inh: -107.2; CF NFkB block: 23.4; Shn3 inh set2: -7.3; TRPM1 prom inh: -36.6; KKLEB tox: 4.4

Results for Cc1ccc2oc(=O)c3cnn(CC(=O)Nc4cc(-c5cccc(F)c5)no4)c3c2c1 ?
HIF-2a block: -0.7; Peg3 prom inh: 19.7; CF NFkB block: 52.9*; Shn3 inh set2: 17.9; KKLEB tox: -42.3; CF NFkB conf: 16.4

What do the screens show for `O=C(Nc1ccc(Oc2ccccc2)cc1)c1ccc2sc([C@H]3C[C@H](O)[C@@H](CO)O3)nc2c1`?
HIF-2a block: -96.9; Peg3 prom inh: -27.0; CF NFkB block: 53.5*; Shn3 inh set2: 37.3; KKLEB tox: 6.5; CF NFkB conf: 45.7*

Results for COc1ccccc1N1CCN(CCS(=O)(=O)c2cc(Cl)ccc2Cl)CC1 ?
HIF-2a block: -2.9; Peg3 prom inh: 6.1; CF NFkB block: -15.3; Shn3 inh set2: 10.0; KKLEB tox: 1.5
